Where “and” joins values, the source holds several entries; their conditions need not be identical. Equal values may be shown once. Compounds without any hit were thinned out: in the full panel of roughly 83,000, 20% have a hit.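 Cells were grown in 96-well plates and exposed to the test compound at a single concentration for 48 hours; results are reported as percent growth, with values below 10 considered active.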 Values without a mark were called inactive. Calls of active or inactive are those of the source.

The subject of this experiment is HL-60(TB) leukemia. The experiment in a line: NCI-60 one-dose screen, 48 h (100 = growth as untreated, 0 = no growth, -100 = all killed). Particulars: 10 µM unless noted.
With `COc1cc(C2CC(c3ccc(C)cc3)=Nc3c(N)nc(N)nc3N2)ccc1Oc1nc(Nc2ccc(F)cc2)nc(N(C)C)n1` (centres undefined), the growth was 52%. Under `COC(=O)c1cccc(Oc2ccc(NC(=O)Nc3cc(C(F)(F)F)ccc3F)cc2)c1` stands 78%. The same measure for `N/C(=N\c1nc2ccccc2s1)NC(=O)Nc1c(Cl)cccc1Cl`: 17.9%. Under `O=C(CSc1nnc(-c2c[nH]c3ccccc23)n1-c1ccccc1)Nc1ccc(C(=O)/C=C/c2ccc(Br)cc2)cc1` stands 83.2%; under `COc1ccc(N=Nc2c(N)nn3c(N)c(C#N)c(-c4ccccc4)nc23)cc1`, 80.8%; under `COc1ccc2c3nc4cc(C)c(C)cc4nc3n(CCN(C)C)c2c1`, -45.3% (active). On to `CC1=C(C(=O)OC(C)C)C(c2ccc(O)cc2)NC(=S)N1` (centres undefined), for which the growth is 88.1%. The same measure for `COc1cc2c3c(n(CCCn4ccnc4)c(=O)c2cc1OC)-c1nc2c(cc1C3=O)OCO2`: 75.8%; for `CCOC(=O)C(N=Nc1ccc(S(=O)(=O)N=C(N)N)cc1)C(C)=O` (centres undefined): 96.4%. For `Cn1cc(-c2cc(N)n3nc(-c4c[nH]c5ccc(Cl)cc45)cc3n2)c2cccnc21`, the growth was -59.8% (active).

On to `Cn1cc(-c2cc(N)n3nc(-c4c[nH]c5ccc(Br)cc45)cc3n2)c2cccnc21`, for which the growth is -49.9% (active). The same measure for `COc1sc(/C=N/NC(=O)c2[nH]c3ccc(Br)cc3c2-c2ccccc2)cc1Cl`: -42.8% (active); for `CCCCn1c(O)c(N=Nc2nc(-c3cc4ccccc4oc3=O)cs2)c2cc(Br)ccc21`: 101%; for `N#Cc1ccc(C(=O)NNC(=O)CSc2nc3sc4c(c3c(=O)n2-c2ccc(Cl)cc2)CCCC4)cc1`: 67.2%. The same measure for `COc1ccc2ccccc2c1/C=C1\SC(=Nc2ccc(O)cc2)NC1=O`: -29.9% (active). Take `O=C(N/N=C/c1ccc(-c2cccc([N+](=O)[O-])c2)s1)c1[nH]c2ccc(Br)cc2c1-c1ccccc1`: the growth is 81.4%.

With `O=C(NN1C(=O)/C(=C/C=C/c2ccc([N+](=O)[O-])o2)SC1=S)c1ccc([N+](=O)[O-])cc1`, the growth was -7.3% (active).

Regarding `CC(=O)c1ccc(Nc2nc(SC(C)C)nc(-c3ccccc3)c2C#N)cc1`, the growth was 93.6%. The same measure for `CC(=O)c1cccc(NC(=O)CCC(=O)NS(=O)(=O)c2ccc(C)cc2)c1`: 107%; for `O=C(NO)c1ccc(CNC(=O)[C@H]2Cc3c([nH]c4ccccc34)[C@H](c3ccccc3)N2)cc1`: 0.371% (active).

For the molecule `CCOc1ccc(/C=N/NC(=O)Cn2nc(Cc3ccc([N+](=O)[O-])cc3)c3onc(C)c3c2=O)cc1`, the growth is 81.5%. The same measure for `O=C(CSc1nnc(-c2ccc3nc(-c4ccc(Cl)cc4)[nH]c3c2)o1)Nc1ccc(Cl)cc1`: -20.9% (active); for `CONC[C@]1(C)C=C2C(=O)[C@](C)(O)C3(CC3)C(C)=C2[C@H]1O`: -29.3% (active); for `N#Cc1c(NC(=O)c2ccc(C(F)(F)F)cc2)sc2c1CCC(=O)C2`: 7.73% (active). The same measure for `O=C(CN1C(=O)/C(=C/c2ccccc2F)SC1=S)N1CCOCC1`: 82.5%; for `Cc1ccc(/C=C/C(=O)c2ccc(NC(=O)CSc3nnc(-c4c[nH]c5ccccc45)n3-c3ccccc3)cc2)cc1`: 75.5%. Under `COc1cc(CNC(=O)C[C@H](C)CCC=C(C)C)ccc1OCc1cn(-c2ccccc2Cl)nn1` stands 41.1%. `CC(=O)Nc1ccc(S(=O)(=O)Nc2ccc(-c3ccc4c(c3)NC(=O)/C4=C\c3ccc[nH]3)cc2)cc1`: the growth was 84.2%. In the case of `O=C(CSc1nnc(-c2c[nH]c3ccccc23)n1-c1ccccc1)Nc1ccc(C(=O)/C=C/c2ccc(Cl)cc2)cc1`, the growth was 66.8%. Turning to `C/C(=N\Nc1ccc(S(N)(=O)=O)cc1)c1cnn(-c2cc(=O)[nH]c3ccc(Br)cc23)c1C`, the growth was 84.7%. Take `Cn1cc(-c2nnc(N)nc2-c2c[nH]c3ccc(F)cc23)c2cc(Br)cnc21`: the growth was 47.1%. Under `CCOc1ccccc1[C@H]1C(C(=O)c2ccc(Cl)cc2)C2(N[C@@H]1c1ccccc1)C(=O)Nc1ccc(Cl)cc12` (some centres undefined) stands 18.2%; under `COc1cc2oc(-c3cccc(C(=O)Nc4ccc(Cl)cc4)c3)cc(=O)c2c(OCCN)c1OC`, -56.5% (active). Under `CS(=O)(=O)Nc1cccc(-n2cnc3cc(-c4ccc(O)cc4)ccc32)c1` stands 7.73% (active). Under `COc1ccc([C@H]2C(C(=O)c3ccc(Cl)cc3)C3(N[C@@H]2c2ccccc2)C(=O)Nc2ccc(Cl)cc23)cc1` (some centres undefined) stands 11.5%.

On to `Cc1cc(Cl)ccc1NC(=O)Nc1ccc(-c2ccc3c(c2)NC(=O)/C3=C\c2ccc[nH]2)cc1`, for which the growth is 78.9%. Under `COc1cc(-c2nc3ccc(C)cc3[nH]2)ccc1OCc1nnc(-c2ccccc2Br)o1` stands 69.5%. The same measure for `Cc1ccn2c(C(=O)c3ccccc3)cc(-c3cc(-c4ccc(N(C)C)cc4)c(C#N)c(N)n3)c2c1`: 95.1%; for `NC1(c2ccc(-c3ccc4ncnc(NCc5ccccc5)c4c3)cn2)COC1`: 113% and 106%.

For the origin of these results see PubChem BioAssay (NCI).
